Some test systems named below: DU-145 prostate; K-562 leukemia; MALME-3M melanoma; MDA-MB-231 breast; RXF 393 renal; SF-268 CNS; SF-295 CNS; SF-539 CNS; UACC-257 melanoma; M14 melanoma; HCT-15 colon; HT29 colon; SNB-75 CNS; SNB-19 CNS; U251 CNS; PC-3 prostate; SK-MEL-5 melanoma; UACC-62 melanoma; LOX IMVI melanoma; SK-MEL-28 melanoma.
Experiment in all cases: NCI-60 one-dose screen, 48 h (100 = growth as untreated, 0 = no growth, -100 = all killed)
Conditions in all cases: 10 µM

SMILES strings stand for the structures. Compounds without any hit were thinned out: in the full panel of roughly 83,000, 20% have a hit.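 48-hour exposure, single concentration, 96-well plates; percent growth endpoint where 0 means no net growth. Active: below 10.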 A number with no mark means an inactive call. Activity calls are given as the source filed them.

As to `C[C@@H]1N=C(c2ccc(Br)cc2)Nc2nc3ccccn3c2C1=O`, the growth was 87.7% with DU-145 prostate; 24.3% in the experiment on K-562 leukemia; 51.8% in the experiment with MALME-3M melanoma; 52.7% in the experiment on MDA-MB-231 breast; 68.2% in the experiment with RXF 393 renal; 83.4% with SF-268 CNS. Moreover, the growth is 40.9% in the experiment with SF-295 CNS; 74.6% in the experiment with SF-539 CNS; 69.9% with UACC-257 melanoma; 31.8% in the experiment with M14 melanoma; 30.7% in the experiment on HCT-15 colon; 17.5% in the experiment with HT29 colon. The growth was 50.2% with SNB-75 CNS; 82.6% in the experiment with SNB-19 CNS; 54% in the experiment with U251 CNS; 63.2% in the experiment with PC-3 prostate; 31.9% in the experiment on SK-MEL-5 melanoma; 49.2% in the experiment on UACC-62 melanoma. In addition, the results for the growth in the experiment with LOX IMVI melanoma and in the experiment with SK-MEL-28 melanoma were 52.4% and 66.2%, respectively.

In the case of `O=C(c1ccc(Cl)cc1)c1no[n+]([O-])c1C(=O)c1ccc(Cl)cc1`, the growth with DU-145 prostate is 94.1%; with K-562 leukemia, 5.95% (active); with MALME-3M melanoma, -76.2% (active); in the experiment with MDA-MB-231 breast, 124%; with RXF 393 renal, 44.6%; with SF-268 CNS, 102%. For the same compound, the growth in the experiment on SF-295 CNS is 83.8%; with SF-539 CNS, 98.5%; in the experiment with UACC-257 melanoma it was 104%; in the experiment on M14 melanoma it was 92.5%; in the experiment with HCT-15 colon, 95.7%; in the experiment with HT29 colon, 67.3%. For the same compound, the growth was 97.9% in the experiment on SNB-75 CNS; 115% with SNB-19 CNS; 104% with U251 CNS; 92.9% in the experiment with PC-3 prostate; 98.3% in the experiment with SK-MEL-5 melanoma; 118% with UACC-62 melanoma. Besides, the growth with LOX IMVI melanoma is -74.2% (active); with SK-MEL-28 melanoma, 117%.

Regarding `C#C[C@]1(O)CC[C@H]2[C@@H]3CC[C@H]4CC(F)(F)CC[C@]4(C)[C@H]3CC[C@@]21C`, the growth in the experiment with DU-145 prostate was 61.2%; in the experiment with K-562 leukemia it was 76.2%; in the experiment with MALME-3M melanoma it was 88%; with MDA-MB-231 breast it was 101%; in the experiment with RXF 393 renal it was 86.4%; in the experiment on SF-268 CNS, 92.9%. For the same compound, the growth with SF-295 CNS is 69.1%; with SF-539 CNS it was 54.6%; in the experiment with UACC-257 melanoma, 78.3%; in the experiment on M14 melanoma, 80.4%; with HCT-15 colon, 94.6%; with HT29 colon it was 64.1%. Further, the growth in the experiment on SNB-75 CNS was 70.5%; with SNB-19 CNS it was 80.3%; in the experiment with U251 CNS it was 73.3%; in the experiment with PC-3 prostate, 70.7%; with SK-MEL-5 melanoma it was 94.3%; in the experiment on UACC-62 melanoma, 78.8%. Also, the growth was 89.1% in the experiment on LOX IMVI melanoma and 74.4% in the experiment on SK-MEL-28 melanoma.

On to `N=C(N)c1ccc(-c2ccc(-c3ccccc3)s2)cc1F`, for which the growth is -95.5% (active) in the experiment on DU-145 prostate; -70.8% (active) in the experiment on K-562 leukemia; -76.7% (active) in the experiment with MALME-3M melanoma; -82.3% (active) in the experiment on MDA-MB-231 breast; -86.9% (active) in the experiment on RXF 393 renal; -84.6% (active) with SF-268 CNS. Further, the growth is -77.9% (active) with SF-295 CNS; -97.3% (active) in the experiment with SF-539 CNS; -84.1% (active) with UACC-257 melanoma; -93.1% (active) in the experiment with M14 melanoma; -77.1% (active) in the experiment on HCT-15 colon; -89.8% (active) in the experiment on HT29 colon. Moreover, the growth with SNB-75 CNS is -92.4% (active); in the experiment on SNB-19 CNS, -75.9% (active); in the experiment on U251 CNS it was -94.5% (active); with PC-3 prostate it was -88% (active); in the experiment on SK-MEL-5 melanoma it was -97% (active); with UACC-62 melanoma it was -93.1% (active). In addition, the growth is -81.4% (active) with LOX IMVI melanoma and -96.2% (active) in the experiment with SK-MEL-28 melanoma.

As to `CCOC(=O)c1c(C)n(-c2ccc(Cl)cc2)c2ccc(OC(=O)/C=C/c3ccccc3)cc12`, the growth is 91% in the experiment on DU-145 prostate; 25.4% in the experiment on K-562 leukemia; 72.9% in the experiment with MALME-3M melanoma; 63.4% in the experiment with MDA-MB-231 breast; 73.7% with RXF 393 renal; 94.1% in the experiment on SF-268 CNS. Moreover, the growth with SF-295 CNS is 79.4%; in the experiment on SF-539 CNS, 92.7%; with UACC-257 melanoma, 84.2%; in the experiment on M14 melanoma it was 83.1%; with HCT-15 colon it was 60.8%; in the experiment with HT29 colon, 66.1%. In addition, the growth is 66.6% in the experiment on SNB-75 CNS; 89.7% in the experiment with SNB-19 CNS; 83.2% in the experiment with U251 CNS; 67.7% with PC-3 prostate; 79.1% in the experiment on SK-MEL-5 melanoma; 68.1% in the experiment on UACC-62 melanoma. Moreover, the growth in the experiment on LOX IMVI melanoma is 91.4%; in the experiment with SK-MEL-28 melanoma, 81.9%.

For `COc1ccc(-c2nnc(SCC(=O)c3ccccc3)o2)cc1`, the growth is 102% in the experiment on DU-145 prostate; 92.3% with K-562 leukemia; 104% in the experiment with MALME-3M melanoma; 99.3% in the experiment with MDA-MB-231 breast; 94.2% in the experiment with RXF 393 renal; 102% in the experiment with SF-268 CNS. The growth with SF-295 CNS was 101%; in the experiment on SF-539 CNS, 98.8%; with UACC-257 melanoma, 89.4%; with M14 melanoma, 101%; in the experiment on HCT-15 colon it was 96.3%; with HT29 colon, 90.8%. In addition, the growth with SNB-75 CNS is 92.5%; with SNB-19 CNS, 96.9%; with U251 CNS it was 98.1%; in the experiment with PC-3 prostate, 97.1%; in the experiment with SK-MEL-5 melanoma, 92.8%; in the experiment on UACC-62 melanoma, 88.3%. The growth was 92.8% in the experiment on LOX IMVI melanoma and 106% with SK-MEL-28 melanoma.

Consider `O/N=C1\CCC2CCCCC2C1` (stereo not given), for which the growth with DU-145 prostate is 113%; with K-562 leukemia, 106%; in the experiment on MALME-3M melanoma, 98.2%; in the experiment on MDA-MB-231 breast, 114%; with RXF 393 renal, 104%; in the experiment with SF-268 CNS it was 103%. For the same compound, the growth with SF-295 CNS was 93.6%; with SF-539 CNS, 88.8%; with UACC-257 melanoma, 107%; in the experiment with M14 melanoma, 102%; in the experiment with HCT-15 colon, 99.6%; in the experiment on HT29 colon it was 99.2%. The growth with SNB-75 CNS is 71%; with SNB-19 CNS it was 98.5%; with U251 CNS, 107%; in the experiment with PC-3 prostate, 97.1%; with SK-MEL-5 melanoma, 102%; in the experiment on UACC-62 melanoma, 106%. Further, the growth in the experiment on LOX IMVI melanoma is 98.2%; with SK-MEL-28 melanoma it was 108%.

Regarding `Clc1ccc(-c2nc(-c3cccs3)cn3ccnc23)cc1`, the growth is 94.7% with DU-145 prostate; 26.1% in the experiment with K-562 leukemia; 86% with MALME-3M melanoma; 66.5% with MDA-MB-231 breast; 86.7% with RXF 393 renal; 82.8% in the experiment on SF-268 CNS. In addition, the growth in the experiment with SF-295 CNS is 81.9%; in the experiment with SF-539 CNS, 76.7%; in the experiment with UACC-257 melanoma, 70.2%; in the experiment on M14 melanoma, 61.5%; with HCT-15 colon it was 31.2%; in the experiment on HT29 colon, 41.6%. For the same compound, the growth with SNB-75 CNS is 68.1%; in the experiment with SNB-19 CNS, 88.6%; in the experiment with U251 CNS, 82.5%; in the experiment with PC-3 prostate, 62.4%; with SK-MEL-5 melanoma, 53.2%; in the experiment on UACC-62 melanoma, 60.2%. The growth in the experiment on LOX IMVI melanoma is 61.4%; in the experiment on SK-MEL-28 melanoma it was 92.5%.

The record behind these values is PubChem BioAssay (NCI).
